Compound activity from PubChem BioAssay.
The list is not random: actives were taken first. Their share in the collection is about 1.1%.
rTrxR1 inhibitor: qHTS Assay for Inhibitors of Mammalian Selenoprotein Thioredoxin Reductase 1 (TrxR1): qHTS; Potency, µM (series often up to 114 µM), inactives show at the top dose activity change, negative = inhibition, hits mostly inhibitors; Thioredoxin reductase 1, cytoplasmic (Rattus norvegicus), O89049; hit rate 1% among 390,000; recombinant rTrxR1, NADPH fluorescence consumption, selenite substrate; AID 588453, 2011; also: nearly all actives have a fitted effect of over 65% in size
Target sequence (O89049 whole entry, looked up): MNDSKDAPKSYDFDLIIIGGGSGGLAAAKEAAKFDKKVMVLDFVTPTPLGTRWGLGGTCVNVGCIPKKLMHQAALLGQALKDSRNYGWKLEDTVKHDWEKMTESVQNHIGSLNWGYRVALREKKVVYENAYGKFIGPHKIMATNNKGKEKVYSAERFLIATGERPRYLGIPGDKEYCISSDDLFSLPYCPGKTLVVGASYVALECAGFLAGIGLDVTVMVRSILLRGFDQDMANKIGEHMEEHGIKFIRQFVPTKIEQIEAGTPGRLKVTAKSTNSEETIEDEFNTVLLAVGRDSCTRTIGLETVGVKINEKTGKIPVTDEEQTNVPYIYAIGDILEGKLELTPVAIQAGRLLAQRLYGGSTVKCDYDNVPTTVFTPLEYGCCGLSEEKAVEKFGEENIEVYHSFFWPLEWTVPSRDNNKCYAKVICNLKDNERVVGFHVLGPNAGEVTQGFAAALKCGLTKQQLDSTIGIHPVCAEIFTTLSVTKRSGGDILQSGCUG
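Rat TrxR1 (90 nM in the dispensed reagent) was pre-reduced with 400 uM NADPH for 5 min at room temperature, then incubated with compound for 15 min. After 400 uM selenite was added, NADPH fluorescence (Ex 340/Em 450 nm) was followed for 8 min.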
IDH1 R132H inh: qHTS for Inhibitors of mutant isocitrate dehydrogenase 1 (IDH1): qHTS; IDH1-R132H enzyme, NADPH consumption, diaphorase/resazurin fluorescence; Potency, µM (highest dose often 76.6 µM), inactives show at the highest dose activity change, negative = inhibition, usual class: inhibitors; Isocitrate dehydrogenase [NADP] cytoplasmic (Homo sapiens), O75874; AID 602179, 2012; hit rate 0.093% among 390,000; also: nearly all actives have a fitted effect of over 65% in size
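IDH1-R132H (0.5 ug/mL dispensed) in pH 7.5 Tris buffer was preincubated 30 min with compound, then given a substrate mix of 0.016 mM NADPH and 2 mM alpha-KG for 80 min at room temperature; remaining NADPH was read by diaphorase/resazurin fluorescence.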
RGS4 inh: Inhibitors of Regulator of G Protein Signaling (RGS) 4: qHTS; Regulator of G-protein signaling 4 (Homo sapiens), P49798; Transcreener GDP fluorescence polarization, RGS4-accelerated GTP hydrolysis; Potency, µM (series often up to 114 µM), inactives show at the top dose activity change, negative = inhibition, usual class: inhibitors; hit rate 0.039% among 390,000; also: nearly all actives have a fitted effect of over 75% in size
Target sequence (P49798 whole entry, looked up): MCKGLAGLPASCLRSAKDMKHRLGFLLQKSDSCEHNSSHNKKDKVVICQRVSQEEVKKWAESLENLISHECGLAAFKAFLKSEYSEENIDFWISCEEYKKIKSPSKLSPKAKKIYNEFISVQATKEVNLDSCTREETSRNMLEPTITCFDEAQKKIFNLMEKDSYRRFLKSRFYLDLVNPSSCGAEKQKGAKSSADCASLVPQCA
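MLSMR compounds (23 nl, pin-transferred) preincubated 10 min at room temperature with a 500nM (2x) first reagent, then RGS4 at 900nM (2x) plus Transcreener GDP mix added; fluorescence polarization (620/688 nm) read before and after 90 min at 30 °C.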
Eya2 phos inh: qHTS Assay for Inhibitors of the Phosphatase Activity of Eya2; recombinant Eya2, OMFP fluorescence dephosphorylation (OMFP is methylfluorescein phosphate); AID 488837, 2010; Potency, µM (series often up to 76.9 µM), without a hit: at the highest dose activity, negative = inhibition, usual class: inhibitors; Protein phosphatase EYA2 (Homo sapiens), O00167; hit rate 0.006% among 330,000
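Eya2 protein (added as 0.2 uM solution) was preincubated with compound for 10 min at ambient temperature in 50 mM HEPES pH 7.5, 50 mM NaCl, 5 uM MgCl2, 0.05% BSA, 1 mM DTT. OMFP (added at 50 uM) then reacted 10 min; fluorescence read at 485/525 nm.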
TrxR1 substrate: qHTS Assay for Substrates of Mammalian Selenoprotein Thioredoxin Reductase 1 (TrxR1): qHTS. purified TrxR1 substrate turnover, NADPH consumption readout. Potency, µM (titrated, usually from 114 µM), for the others: at the highest dose activity change, negative = substrate turnover. hit rate 0.01% among 390,000. Thioredoxin reductase 1, cytoplasmic (Rattus norvegicus), O89049; also: nearly all actives have a fitted effect of over 50% in size
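Rat TrxR1, dispensed at 90 nM, was prereduced with 400 uM NADPH (final) for 5 min at ~22 deg C, then incubated with compound 15 min before 400 uM selenite. A first-read NADPH fluorescence drop versus no-compound background flagged substrates.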
Active calls of the source: *; ? = inconclusive; / = no result shown; ! = a repeat was not active; [ ] = remark or other dose. Calls follow the shape of the dose curve; as a rule, active = well fitted curve in the direction sought with a large enough effect; inconclusive = small, poorly fitted or top-dose-only effect, or another doubt; inactive = no such curve, though single readings can be large; an effect the other way counts as inactive or inconclusive. % is scaled to controls: 0 for no effect and ±100 for the full control effect; potency is read from the fitted curve at half-maximal effect.

SMILES	rTrxR1 inhibitor	IDH1 R132H inh	RGS4 inh	Eya2 phos inh	TrxR1 substrate
C=C(CN(C)C)C(=O)c1cc(OC)c(OC)cc1OC	1.78µM*	2.2%	?	/	-8.8%
CCN1C(=O)[C@H]2[C@@H](c3ccc(-c4ccc(OC)cc4)c(OC)c3)N[C@@](C)(C(=O)OC)[C@H]2C1=O	-2.9%	-1.6%	-7.3%	-11.0%	26.7%
CC(C)Oc1ccc(C(=O)CCN2CCCCC2)cc1	?	7.3%	?	-3.3%	3.9%
COc1ccc(OC)c(/C=N/NC(=O)c2cc(-c3ccc(C)o3)nc3ccccc23)c1	79.4µM*	5.3%	6.3%	-3.9%	21.8%
Cc1ccccc1C(=O)Nc1cccc(C(=O)OCc2cc(=O)n3ccsc3n2)c1	6.0%[57.1 µM]	7.4%	26.1%	/	-1.4%[57.1 µM]
CN(Cc1ccccc1)C(=O)c1nc[nH]c1C(=O)N1CCc2ccccc2C1	39.8µM*	-11.1%	-10.7%	0.0%	0.7%
COc1cc(/C=N/N2C(=O)CSC2=S)cc(Br)c1O	-51.5%	-0.3%	?	25.0%	6.5%[57.1 µM]
O=C(CCN1CCCC1)c1cccs1	0.398µM*	3.9%	?	16.4%	4.7%[57.1 µM]
CCOC(=O)c1cc2c(=O)n3cccc(C)c3nc2n(Cc2ccco2)c1=NC(=O)c1ccccc1	56.2µM*!	8.1%	0.8%	-14.4%	3.2%[11.4 µM]
Cn1c(N)c(C(=O)COC(=O)c2cc(-c3ccco3)nc3ccccc23)c(=O)n(C)c1=O	12.6µM*	4.2%	?	2.0%	29.8%[57.1 µM]
CCN(CC(=O)NCc1cccs1)C(=O)c1ccc(Cl)c(Cl)c1	15.6%	-6.9%	11.5%	-22.0%	-2.9%
CCC/C=C1/CCCOC(C(=O)NCc2ccc(C)o2)(C(F)(F)F)C1 (stereo unspecified)	12.6µM*	12.3%	?	5.4%	-8.7%
COc1ccccc1C(=O)NC1(C(F)(F)F)NC(=O)N(CCc2ccccc2)C1=O (stereo unspecified)	20.3%	-5.7%	2.2%	/	-5.0%
Cc1cccc(C)c1NC(=O)CNC(=O)c1ccc(S(=O)(=O)NCc2ccco2)cc1	28.2µM*	-2.7%	-47.9%	-17.7%	3.5%
O=C(CCc1ccccc1)NNC(=O)Cc1ccccc1	-0.2%	-4.4%	10.4%	3.2%	-7.3%
O=C1CCCC2=C1C(c1cccc(O)c1)C1=C(N2)c2ccccc2C1=O (stereo unspecified)	79.4µM*	-1.7%	23.1%	9.6%	-12.7%
O=c1cc(CO)oc(C(Nc2ccccn2)c2ccccc2Cl)c1O (stereo unspecified)	-13.7%	-13.7%	?	10.8%	-5.8%
CCC(=O)Nc1ccccc1C(=O)OC(c1ccccc1)c1ccccc1	-3.5%	1.8%	-13.8%	-21.9%	-6.8%
CCCCN(C(=O)C1=COCCO1)c1c(N)n(CCC)c(=O)[nH]c1=O	-9.8%	5.0%	-5.2%	9.1%	-8.8%
COc1ccc(C2(C(=O)c3ccccc3)C(=O)c3ccccc3C2=O)cc1	2.24µM*	8.4%	-17.4%	-0.9%	3.0%
CCC(=O)Nc1nonc1-c1nc2ccccc2n1Cc1cccc2ccccc12	-7.8%	5.2%	-20.2%	0.2%	2.5%
CCCCCNCC(=O)Nc1cccc(C(=O)Nc2cccc(C(F)(F)F)c2)c1	6.4%[57.1 µM]	-3.7%	15.4%	-5.2%	1.1%[57.1 µM]
CCc1ccc(NC(=O)c2sc(-n3nc(C)c(Cc4ccc5c(c4)OCO5)c3C)nc2C)cc1	45.9%	-9.0%	-13.9%	/	8.4%
CCOC(=O)CSc1snnc1C	-9.4%[57.1 µM]	2.0%	-8.0%	/	4.5%[57.1 µM]
CC1(C)CC(=O)C2=C(C1)OC(N)=C(C#N)C21CCC2(CC1)OCCO2	8.91µM*	-1.4%	-1.0%	/	14.8%
SMILES	rTrxR1 inhibitor	IDH1 R132H inh	RGS4 inh	Eya2 phos inh	TrxR1 substrate
COc1ccccc1-n1nnnc1SCC(=O)N(CC(C)C)C1CCS(=O)(=O)C1 (stereo unspecified)	16.9%	5.0%	0.8%	-1.8%	-1.2%
CCc1cc(=O)oc2cc(C)cc(OC(C)C(=O)NCC(O)c3ccccc3)c12 (stereo unspecified)	12.8%	-9.5%	7.5%	-15.0%	75.6%
Cn1nccc1C(=O)NC(=S)Nc1cc(Cl)cc(Cl)c1	11.3%[57.1 µM]	5.3%	-25.9%	-16.0%	9.9%[0.0914 µM]
O=C(CNC(=O)c1ccco1)OCC(=O)c1ccc2c(c1)CCCC2	79.4µM*	23.6%	-1.1%	2.4%	-0.2%
CNc1ccc(C(=O)OCC(=O)NC(=O)NC2CCCCC2)cc1[N+](=O)[O-]	19.4%	-4.5%	1.9%	-12.6%	-0.9%
CC1(c2ccccc2)NC(=O)N(CC(=O)Nc2cc(C(F)(F)F)ccc2N2CCCCC2)C1=O (stereo unspecified)	1.1%	0.1%	-13.0%	/	-8.6%
COC(=O)C1=C(C)N(CCc2ccccc2)C(=O)/C1=C\c1ccco1	?	5.3%	-17.5%	-4.9%	-7.1%
CCN(CC)c1ccc(S(=O)(=O)N2CCOCC2)cc1NC(=O)COC(=O)/C=C/c1ccco1	-23.3%	0.0%	0.9%	/	0.1%
Cc1ccc(Nc2c(-c3ccc(C)o3)nc3ccccn23)cc1	?	/	?	/	113.8%
CC(=O)N=c1sc2nc3ccccc3nc2n1N(C(C)=O)C(C)=O	39.8µM*	-2.2%	-17.5%	14.0%	9.7%
CCOc1ccc(S(=O)(=O)Nc2cnc3ccccc3c2)cc1	7.8%[57.1 µM]	-4.9%	-5.0%	-0.8%	5.5%[57.1 µM]
O=C(NNc1ccccc1[N+](=O)[O-])Nc1ccc(Cl)c(Cl)c1	13.1%	-4.8%	12.4%	-11.2%	6.0%[57.1 µM]
Cc1ccccc1CN1CCNC(=O)C1CC(=O)O (stereo unspecified)	70.8µM*	5.9%	0.3%	14.4%	5.5%
CSc1nnc(NC(=O)c2nc(S(=O)(=O)Cc3ccccc3F)ncc2Cl)s1	39.8µM*	0.7%	-45.7%	8.0%	-2.4%
CC(=O)c1ccc(NC(=O)c2noc3c2CCC3)cc1	50.1µM*	0.0%	1.3%[11.4 µM]	-3.6%	-10.1%
CCCCN(C)c1nc(-c2ccco2)c2c(c1C#N)CC(C)(C)OC2	3.55µM*	6.9%	?	-0.2%	-4.2%
O=C(O)c1ccc(/C=C2\SC(=S)N(Nc3ccccc3)C2=O)cc1	50.1µM*	-4.2%	?	-25.1%	-7.9%
Cc1ccc2nsnc2c1S(=O)(=O)N(Cc1ccco1)Cc1cc2cccc(C)c2[nH]c1=O	-7.6%	0.4%	-3.3%	-7.4%	18.4%
